Where “and” joins values, the source holds several entries; their conditions need not be identical. Equal entries are not always repeated. Inconclusive results are not listed. Unmarked numbers belong to inactive results. Calls of active or inactive are those of the source. Calls follow the shape of the dose curve; as a rule, active = well fitted curve in the direction sought with a large enough effect; inconclusive = small, poorly fitted or top-dose-only effect, or another doubt; inactive = no such curve, though single readings can be large; an effect the other way counts as inactive or inconclusive.
What was measured:
[1] = Viability qHTS for spleen associated tyrosine kinase inhibitor (SYKi) drug resistant MV4-11 cells (AID 1963824); conditions: SYKi-resistant MV4-11 viability, CellTiter-Glo, 72 h; series mostly up to 45 µM; also: nearly all actives have a fitted effect of over 35% in size
Method in brief: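 SYK inhibitor-resistant MV4-11 AML cells, 500 per well, added to predispensed compounds and incubated 72 hr at 37 C, 5% CO2. Viability measured by CellTiter-Glo luminescence after 10 min at room temperature.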

[2] = Cellular viability qHTS for adrenocortical cancer (ACC) cell line SW-13 (AID 1963989); conditions: SW-13 ACC cells viability, CellTiter-Glo, 48 h; activity (max response): stronger effect = lower value; also: nearly all actives have a fitted effect of over 65% in size;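 as to activity (max response): cells grown in serum-free medium with ITS supplement; % is scaled to controls: 0 for no effect and ±100 for the full control effect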
Method in brief: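 Compound titrations (up to 46 uM final, in DMSO) were applied to SW-13 cells for 48 h at 37C/5% CO2. Reading used CellTiter-Glo after 20 min at room temperature; fitted curves yielded IC50 and efficacy.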

[3] = Cellular viability qHTS for adrenocortical cancer (ACC) cell line NCI-H295R (AID 1963990); conditions: CellTiter-Glo ATP luminescence, 48 h; series mostly up to 46.1 µM; also: nearly all actives have a fitted effect of over 60% in size
Method in brief: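 Readout: CellTiter-Glo luminescence, 20 min RT. Exposure: 48 h, 37C/5% CO2. Cells: NCI-H295R, ITS-DMEM serum-free. Range: up to 46 uM. Analysis: 4PL fit, IC50 plus efficacy.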
Potency is read from the fitted curve at half-maximal effect.

CC(C)[C@H](CO)Nc1nc(Nc2ccc(C(=O)O)c(Cl)c2)c2ncn(C(C)C)c2n1
Potency [1]: 16.6 µM (active) | activity (max response) [2]: 10.6% | Potency [3]: inactive

C=CC(=O)Nc1cccc(Oc2nc(Nc3ccc(N4CCN(C)CC4)c(F)c3)nc3[nH]ccc23)c1
Potency [1]: 0.525 µM (active) | Potency [2]: 2.82 µM (active) | Potency [3]: 8.91 µM (active)

CCCCC(CC)COC(=O)c1ccccc1C(=O)O (stereo not given)
Potency [1]: 19.7 µM (active) | activity (max response) [2]: 6.28% | Potency [3]: inactive

CC(C)n1c(=O)cc(N[C@@H](C)c2ccccc2)[nH]c1=O
Potency [1]: 11.8 µM (active) | activity (max response) [2]: 6.06% | Potency [3]: inactive

C#C[C@]1(O)CC[C@H]2[C@@H]3CCC4=CC(=O)CC[C@@H]4[C@H]3CC[C@@]21CC
Potency [1]: 9.34 µM (active) | activity (max response) [2]: -2.48% and -7.29% | Potency [3]: inactive

CC1(C)O[C@@H]2C[C@H]3[C@@H]4C[C@H](F)C5=CC(=O)C=C[C@]5(C)[C@H]4[C@@H](O)C[C@]3(C)[C@]2(C(=O)CO)O1
Potency [1]: 18.6 µM (active) | activity (max response) [2]: -3.16% and 0.473% | Potency [3]: inactive

COc1cc(NS(C)(=O)=O)ccc1Nc1c2ccccc2nc2ccccc12
Potency [1]: 0.468 µM (active) | Potency [2]: 5.62 µM (active) | Potency [3]: 8.91 µM (active)

CCOc1ccc(C(=O)OCCN(CC)CC)cc1
Potency [1]: inactive | activity (max response) [2]: -4.6% | Potency [3]: inactive

CC[C@@H]1[C@H](F)C(=O)N[C@@H]1COc1nccc2cc(C(N)=O)c(OC)cc12
Potency [1]: 14.8 µM (active) | activity (max response) [2]: -21.5% | Potency [3]: inactive

S=c1[nH]c2ccccc2s1
Potency [1]: 0.545 µM (active) | activity (max response) [2]: 3% | Potency [3]: inactive

— PubChem BioAssay (NCATS)
